Structures can show the parent of a compound that is named as a salt. ± gives the standard deviation of the averaged measurements.
What follows are molecules tested on Toxoplasma gondii RH (in HFF) (assay: parasite growth relative to the screen mean (all compounds = 100%); higher = less inhibition of parasite growth). Details: 5 µM; 72 h; oxygen 21 %.
How it was run: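 Each value is parasite growth expressed against the screen mean, averaged over two screens, where the mean of all compounds = 100%. The screen used 5 µM final compound on confluent human foreskin fibroblasts infected with RH β-Gal–GFP Toxoplasma (MOI 1:5) within 2 h and grown 72 h at 21% O2. Parasite number was measured by a CPRG β-Gal assay against in-plate standard curves.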
Work on `CN1[C@@H]2C[C@@H](OC(=O)[C@H](CO)c3ccccc3)C[C@H]1[C@@H]1O[C@@H]12` [Scopolamine hydrobromide] yielded a parasite growth of 83.5 ± 48%. `COC(=O)[C@@H](N)CCCNC(=N)N[N+](=O)[O-]` [L-NAME hydrochloride] was tested, and the parasite growth was 81.5 ± 24%. For `O=C1/C(=C/c2ccccc2)C[C@@]2(O)[C@H]3Cc4ccc(O)c5c4[C@@]2(CCN3CC2CC2)[C@H]1O5` [BNTX maleate], the parasite growth was under 0%. Molecule `N.N.[Cl][Pt][Cl]` [Cisplatin] has a parasite growth of 144 ± 80%. `OC(Cc1ccncc1)C(Cl)(Cl)Cl` (stereo not given) gave a parasite growth of 133 ± 9.6%.
